Source: PubChem (National Center for Advancing Translational Sciences (NCATS))
The sample as a whole holds a higher share of hits than the screen did.
MARV entry inh: qHTS for inhibitors of binding or entry into cells for Marburg Virus. Marburg virus pseudotyped entry inhibition, cell reporter. Potency, µM (doses to about 37.8 µM), hits mostly inhibitors. hit rate 1.8% among 300,000. AID 540276, 2011; calls by dose curve; tested in HEK293 cells
VACV Venus inh: qHTS for Stage-Specific Inhibitors of Vaccinia Orthopoxvirus: Venus Reporter Primary qHTS. Vaccinia virus Venus reporter expression, fluorescence. Potency, µM (series often up to 36.5 µM), hits mostly inhibitors. hit rate 0.46% among 330,000. AID 720580, 2013; calls by dose curve; tested in A549 cells; note: nearly all actives have a fitted effect of over 30% in size
VACV mCherry inh: qHTS for Stage-Specific Inhibitors of Vaccinia Orthopoxvirus: mCherry Reporter Primary qHTS. Vaccinia virus mCherry reporter infection, fluorescence. Potency, µM (titrated, usually from 36.5 µM), hits mostly inhibitors. hit rate 0.63% among 310,000. AID 720579, 2013; calls by dose curve; tested in A549 cells; note: nearly all actives have a fitted effect of over 35% in size
Lassa entry inh: qHTS for Inhibitors of binding or entry into cells for Lassa Virus; hit rate 1.2% among 300,000; Potency, µM (titrated, usually from 37.9 µM), hits mostly inhibitors; AID 540256, 2011; Lassa virus pseudotype entry inhibition, cell reporter; calls by dose curve; tested in HEK293 cells; note: nearly all actives have a fitted effect of over 50% in size
CHX counter: Cycloheximide Counterscreen for Small Molecule Inhibitors of Shiga Toxin | hit rate 12% among 300,000 | cell reporter, cycloheximide protein synthesis inhibition counterscreen | max response, % | AID 2314, 2010; in the data active = max response mostly above about 13%, no sharp cut-off; inactive = mostly below about 14%; note: read at 38.3 µM for the half of the compounds with a filed dose
Shiga inhibitor: A qHTS for Small Molecule Inhibitors of Shiga Toxin; hit rate 9.2% among 290,000; AID 2315, 2010; inhibition, % at 38.7 µM; Vero cells, Shiga toxin protein synthesis inhibition reporter; in the data active = inhibition mostly above about 28%, no sharp cut-off; inactive = mostly below about 43%
Numbers stand for hits; n = inactive; u = inconclusive; x = not tested or not shown; ! = not confirmed by another sample; [ ] = remark or other dose.

SMILES	MARV entry inh	VACV Venus inh	VACV mCherry inh	Lassa entry inh	CHX counter	Shiga inhibitor
Cn1c(N=Nc2ccc(N3CCOCC3)cc2)[n+](C)c2ccccc21	n	n	n	n	48	94
Cc1ccc(Cl)cc1Nc1nc(-c2sc(NC(=O)c3cccc(Cl)c3)nc2C)cs1	x	x	x	x	n	n
C/C(CC(=O)Nc1ccc(Cl)c(Cl)c1)=N\NC(=O)Cc1ccccc1	n	n	n	n	n	n
O=C(NCc1ccco1)c1ccc2c(c1)N(Cc1ccc(Cl)cc1)CCS2	u	n	n	u	8.3	45
Cc1ccccc1-c1cccc(CN2CCN(C)C(CCO)C2)c1 (centres undefined)	x	x	x	x	n	x
Nc1ccc2nc(SCC(=O)N3CCN(c4ccccc4)CC3)sc2c1	u	n	n	u	n	n
CCCN(CCC)C(=O)C1CC(=O)OC12CCCCC2 (centres undefined)	n	n	n	n	n	n
CC1CCCC(C)N1/N=C/c1ccc(Cl)cc1 (centres undefined)	n	n	n	n	n	n
Cc1cc(Br)ccc1NC(=O)CNC(=O)CSc1nccn1C	u	n	n	n	x	x
Cc1nc(-c2ccccc2)nc2[nH]ccc(=O)c12	n	x	x	n	34	n
CCOC(=O)c1ccc2nc(C)c(CCC(C)=O)c(Cl)c2c1	n	n	n	u	39	93
Cc1c(C)n(CCc2ccccc2)c2ncnc(NCCO)c12	x	n	n	x	52	68
CCOC(=O)N1CCN(C(=O)c2cc(COc3ccc(OC)cc3Cl)on2)CC1	u	n	n	u	70	105
CC1CCc2nc(NC(=O)CN3CCN(Cc4ccc5c(c4)OCO5)CC3)sc2C1 (centres undefined)	u	u	x	n	n	n
COc1ccc(NC(=O)c2cc(C(C)C)on2)cc1OC	u	x	x	n	44	45
CCOc1ccccc1NC(=O)c1cn(C2CCCC2)c(=O)c2c1c1ccccc1n2C	u	n[7.34 µM]	n[7.34 µM]	u	x	x
COc1ccccc1-c1ccnc(-n2ncc(C(=O)NCc3cccnc3)c2C)n1	x	u	n	x	x	x
C/C(CC(=O)Nc1cccc(Cl)c1Cl)=N\NC(=O)c1ccccc1C	u	n	u	n	11.0	n
CN(C(=O)c1cc2c(=O)n3ccccc3nc2n1C)c1ccccc1	x	n	n	n	x	x
CCc1ccc(-n2c(=O)c3sc4ccccc4c3n(CC(=O)N(CC)Cc3ccccc3)c2=O)cc1	u	n	n	n	x	x
CCOC(=O)c1ccc(N=c2scc(C)n2CC)cc1	5.6µM	n	n	u	40	80
COC(=O)c1c(-c2ccc(F)cc2)csc1NC(=O)c1ccco1	n	n	n	u	60.7	93.6
COCCn1c(C)cc(C(=O)COC(=O)C23CC4CC(CC(O)(C4)C2)C3)c1C	u	x	x	u	38.0	57.1
CN(C)CCNC(=O)c1ccc(COc2ccc(Cl)cc2Cl)cc1	8.2µM	x	x	u	n	n
Cc1ccc2cc3cc(C(=O)NCCCN4CCc5ccccc5C4)oc3nc2c1	n	u	u	u	30	n
SMILES	MARV entry inh	VACV Venus inh	VACV mCherry inh	Lassa entry inh	CHX counter	Shiga inhibitor
Cc1ccc([C@H]2/C(=C(\O)c3cnn(-c4ccccc4)c3C)C(=O)C(=O)N2CCN2CCOCC2)o1	n	x	x	x	x	x
COc1cccc(/C=N/NC(=O)c2ccc(=O)[nH]n2)c1O	x	x	x	x	29.9	60.0
CCOC(=O)N1CCN(C(=O)c2oc3ccc(S(=O)(=O)N4CCCCC4)cc3c2C)CC1	u	x	x	n	n	n
CCc1cc2c(cc3c(=O)n(CC(=O)NC4CCC(C)CC4)nc(CC)n32)s1 (centres undefined)	u	n	n	x	x	x
O=C1/C(=C/c2cccnc2)CCc2c1[nH]c1ccccc21	u	n	u	n	47.7	67.9
COc1ccc(-c2nnn(CC(=O)OC3CCCCC3)n2)cc1OC	n	x	x	n	n	n
Cc1c(C(=O)N2CCCCC2)oc2ccc(S(=O)(=O)N3CC(C)CC(C)C3)cc12 (centres undefined)	11.2µM	u	x	u	n	n
C/C(=N\NC(=O)c1ccc(N)cc1)C1CC1	n	n	n	u	40	39
CN(C(=O)C1CCOC1)c1nnc(-c2ccncc2)s1 (centres undefined)	u	n	n	n	n	n
CCCN(CC(=O)Nc1ccc(Cl)cc1Cl)C(=O)/C=C/c1ccco1	u	n	n	u	76.8	174.1
CS(=O)(=O)NC1c2cccc3cccc(c23)C1N1CCOCC1 (centres undefined)	n	n	n	n	n	n
Cc1nc2ccc(NC(=O)COc3cccc(F)c3)cc2s1	x	x	x	x	26	n
CC(=O)c1ccc(N2Cc3ccccc3/C2=N\C(=O)Nc2ccccc2)cc1	n	n	n	n	28	n
CCOc1ccc(S(=O)(=O)NCc2ccncc2)cc1NC(=O)c1ccccc1	3.5µM	n	n	u	x	x
CC(CC(=O)Nc1nc2ccccc2[nH]1)n1ccnc1 (centres undefined)	n	n	n	n	n	n
CC1CN(C(=O)c2cccc(COc3ccccc3Cl)c2)CC(C)O1 (centres undefined)	u	n	n	n	40	135
O=[N+]([O-])c1ccc(C2(O)CN(c3ccccc3)C3=[N+]2CCS3)cc1 (centres undefined)	n	n	n	n	n	n
CC(C)CN1C(=O)c2ccc(C(=O)Nc3ccccn3)cc2C1=O	n	x	x	n	34	n
CC(O)(c1ccccc1)c1nc(-c2ccc3c(c2)OCO3)cs1 (centres undefined)	x	n	n	x	x	x
Cn1cnnc1SCC(=O)Nc1ccc(C#N)cc1	n	n	n	n	x	x
COC(=O)c1sc(NC(=S)NC(=O)c2ccccc2Cl)nc1C	u	n	n	u	40	65
COc1ccc(Cc2nc(-c3ccc(-n4cccc4)cc3)no2)cc1OC	x	n	n	x	n	n
NNC(=O)c1ccc(C(=O)N(c2ccccc2)c2ccccc2)cc1	x	n	n	x	x	x
Cc1ccc(SCCC(=O)N2CCN(S(=O)(=O)c3ccccc3)CC2)cc1	u	n	n	u	x	x
CCOC(=O)c1ccc(NC(=S)N2CCC(O)CC2)cc1	u	n	n	n	39	n
SMILES	MARV entry inh	VACV Venus inh	VACV mCherry inh	Lassa entry inh	CHX counter	Shiga inhibitor
Cc1ccc2[nH]c(=O)c3cc(C(=O)N(CCCOC(C)C)Cc4ccco4)sc3c2c1	10µM	u	u	x	n	n
O=C1OCCC1=COCCOC=C1CCOC1=O	x	n	n	x	x	x
Cc1c(-c2cc(C(=O)O)on2)cnn1C	n	n	n	n	n	n
C[C@@H](CN1CCN(C)CC1)OC(=O)c1ccc(Cl)cc1Cl	n	x	x	x	x	x
CN(C)/C=N/c1nc(-c2ccc3ccccc3c2)cs1	u	n	n	10µM	47	61
COc1ccc(OCc2cc(C(=O)N3C[C@@H](C)O[C@@H](C)C3)no2)c(Cl)c1	u	n	n	n	40	94
